# In PubChem BioAssay AID624273 (Broad Institute, 2012):
# Among all 1,000 compounds or so, about 230 (23%) were called active. About 1% were inconclusive and are not listed. Some of the results follow. Entries with a potency or affinity are not part of this list. Values without a mark were called inactive. No rule for the calls is given here.
# Molecular target: Long-chain-fatty-acid--AMP ligase FadD28 (Mycobacterium tuberculosis (strain ATCC 25618 / H37Rv)) (UniProt P9WQ59)
# Experiment: inhibitors of FadD28 bisubstrate probe binding, dose response, biochemical, fluorescence polarization, cherry-pick (AID 624273)
# Details: series mostly up to 50 µM; activity change, negative = inhibition: at the top concentration
# Chain of Long-chain-fatty-acid--AMP ligase FadD28 (Mycobacterium tuberculosis (strain ATCC 25618 / H37Rv)) (P9WQ59 whole entry, looked up): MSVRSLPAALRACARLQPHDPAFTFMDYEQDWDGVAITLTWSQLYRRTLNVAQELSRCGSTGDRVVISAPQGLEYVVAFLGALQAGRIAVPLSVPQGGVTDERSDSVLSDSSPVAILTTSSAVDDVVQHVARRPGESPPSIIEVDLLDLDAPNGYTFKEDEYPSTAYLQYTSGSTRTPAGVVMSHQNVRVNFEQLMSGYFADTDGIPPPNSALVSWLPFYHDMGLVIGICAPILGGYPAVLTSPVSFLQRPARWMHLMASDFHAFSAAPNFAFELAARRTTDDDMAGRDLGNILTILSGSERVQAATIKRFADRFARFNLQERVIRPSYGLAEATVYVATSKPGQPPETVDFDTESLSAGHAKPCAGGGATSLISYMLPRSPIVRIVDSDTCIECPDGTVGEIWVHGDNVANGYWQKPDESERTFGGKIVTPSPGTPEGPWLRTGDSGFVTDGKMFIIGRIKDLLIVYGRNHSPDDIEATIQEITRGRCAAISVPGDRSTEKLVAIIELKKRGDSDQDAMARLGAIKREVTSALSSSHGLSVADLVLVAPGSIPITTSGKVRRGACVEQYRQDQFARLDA
row,Structure (SMILES),"activity change, negative = inhibition [%]"
1,O=C(/C=C/c1ccco1)Nc1sc2c(c1C(=O)O)CCC2,0.459
2,CC(=O)Nc1ccc(NC(=O)CSc2nc3nc(C)cc(C)c3c(=O)[nH]2)cc1,-2.41
3,CCC(=O)Nc1cccc(-n2nnnc2SCC(=O)c2ccc(C)c(C)c2)c1,-13
4,COc1ccc(-n2nnnc2SCC(=O)c2ccc(O)c(O)c2)cc1,-12.5
5,CCOc1ccccc1NC(=O)CN(C)S(=O)(=O)c1cnc[nH]1,-5.79
6,Cc1cc(SCNC(=O)c2ccccc2)nc(C(C)C)n1,-7.43
7,COc1ccc(C(C(=O)NC2CCCCC2)N(C(=O)c2sc(C)nc2C)c2ccc(OC)cc2)cc1 (configuration not stated),9.21
8,Cc1c(Cc2ccc3c(c2)OCO3)sc(NC(=O)c2ccc3ccccc3c2)c1C(N)=O,-7.43
9,CCOC(=O)CNC(=O)Cn1cnc2c(cnn2-c2ccc(C)cc2)c1=O,-4.81
10,O=c1c2ccccc2c(-c2ccc(O)cc2)nn1-c1cccc(C(F)(F)F)c1,4.72
11,CC(C)CN(C(=O)c1ccc(-n2cncn2)c([N+](=O)[O-])c1)C1CCS(=O)(=O)C1 (configuration not stated),-8.25
12,C/C(Cl)=C\Cn1c(O)c(N=O)c2ccccc21,3.06
13,CC(=O)N1CC2(C)CN(C(C)=O)CC(C)(C1)C2=O,-4.73
14,O=C1ON=C(c2cccc([N+](=O)[O-])c2)/C1=C/c1ccc(O)cc1,-19.1
15,O=C(O)CC1S/C(=N/N=C/c2ccc(-c3ccc(Cl)c([N+](=O)[O-])c3)o2)NC1=O (configuration not stated),-14.3
16,Cc1ccc(-n2cccc2/C=C2/NC(=O)N(CC(=O)Nc3cccc(C)c3)C2=O)cc1,-3.09
17,COCCNC(=O)C1CCC(CNS(=O)(=O)c2ccc3c(c2)CC(C)N3C(=O)C2CC2)CC1 (configuration not stated),-4.61
18,COc1ccc(N/C=C(\C2OC(=O)c3ccccc32)[N+](=O)[O-])cc1 (configuration not stated),-6.01
19,CCOc1cc(C2C(C(=O)OC(C)C)=C(C)N=C3SCCC(=O)N32)ccc1OC(C)=O (configuration not stated),0.929
20,c1ccc2c(C[C@@H]3CNCCN3CC3CCCCC3)cccc2c1,11.1
21,COC(=O)CSc1nc2ccccc2nc1SCC(=O)OC,-3.98
22,O=[N+]([O-])c1ccc(OCCn2cncn2)cc1,-11.1
23,COC(=O)c1ccc(Cl)c(NS(=O)(=O)c2ccc3c(c2)OCCO3)c1,-4.88
24,Cc1cc(C)n(CCN(C)C(=O)CCc2nnc(-c3ccc4c(c3)OCO4)o2)n1,-9.68
25,CN(C)C=NCCn1c(N2CCOCC2)nc2c1c(=O)n(C)c(=O)n2C,-6.64
26,O=C(O)CN1CCN(Cc2ccccc2F)C1=O,-2.23

row,Structure (SMILES),"activity change, negative = inhibition [%]"
1,C=CCn1c(SCC(N)=O)nnc1-c1cnccn1,-1.85
2,CCOC(=O)c1nc(NCc2cccnc2)c2ccccc2n1,1.8
3,Cc1ccc(S(=O)(=O)N(CC(=O)Nc2cc(C)ccc2C)C(=O)N2CCN(C)CC2)cc1,-11.5
4,CN(CC(=O)Nc1ccc(Cl)c(C(F)(F)F)c1)C(=O)c1cccnc1Sc1ccccc1,4.04
5,O=C(O)c1c(C(=O)O)c(-c2ccc(Br)cc2)n2c1CSC2,-0.118
6,CCCC1SCC(C)(C)NC1=O (configuration not stated),-1.99
7,Cc1cc(S(=O)(=O)Nc2c(NC3CCCCC3)c3ccccc3oc2=O)ccc1F,-1.83
8,CCCCC(=O)OCC(=O)C1(O)Cc2c(O)c3c(c(O)c2C(OC2CC(NC(=O)C(F)(F)F)C(O)C(C)O2)C1)C(=O)c1c(OC)cccc1C3=O (configuration not stated),-20.8
9,CN(Cc1cn(-c2ccccc2)nc1-c1ccc(F)cc1)C(=O)CCC(=O)O,-1.47
10,CCC(C)/C=C(C)/C=C/C1=CC2=C(Cl)C(=O)C(C)(OC(C)=O)C(=O)C2=CO1 (configuration not stated),0.929
11,CCC1CCc2c(sc(NC(=O)CSc3nc(-c4ccco4)cc(C(F)(F)F)n3)c2C#N)C1 (configuration not stated),-1.63
12,N#Cc1c(NC(=O)c2cccc(S(=O)(=O)Nc3ccc(C(=O)O)cc3)c2)sc2c1CCCC2,-3.44
13,COC1(OC)N=C(N)C2(C#N)C(c3ccc(F)cc3)C12C#N (configuration not stated),-8.68
14,CCCN(CC(=O)Nc1ccccc1C)C(=O)CCl,0.101
15,O=C(CCc1nc2ccccc2c(=O)[nH]1)NCc1ccco1,-2.48
16,Nc1ccc(Cc2ccc(N)c(C(=O)O)c2)cc1C(=O)O,-2.36
17,O=C(O)Cc1csc(-c2ccccc2)n1,-7.8
18,CCN(CC)c1nc2n(c(=O)n1)CCO2,-1.97
19,CC(C)(C)c1ccc(Cn2nnc3c(=O)[nH]c(C4CCCN(C(=O)c5ccco5)C4)nc32)cc1 (configuration not stated),-8.56
20,O=[N+]([O-])c1cc(Cl)ccc1Nc1ccccc1,-3.83
21,Cn1nc([N+](=O)[O-])c(C(C#N)c2nc3ccccc3n2C)c(Cl)c1=O (configuration not stated),-23.1
22,CCOC(OCC)c1nc(N)[nH]c(=O)c1CCCCc1ccccc1,-1.57
23,Cn1c(=O)c2c(ncn2CC(=O)N/N=C/c2ccc(Br)s2)n(C)c1=O,1.7
24,COc1ccc(NC(=O)Nc2c(O)ccc3ccccc23)cc1,-0.573
25,CCN(CC)S(=O)(=O)c1ccc(NC(=O)COC(=O)c2cc(S(=O)(=O)Nc3ccc(OC)cc3)ccc2O)cc1,0.508
26,Cc1[nH]n(-c2ccccc2)c(=O)c1N=Nc1c(Cl)cccc1Cl,-38.3
